The source of these data is PubChem BioAssay AID743398 (Broad Institute, 2014).

Screen size: about 300,000 compounds; about 3,600 (1.2%) were called active. The entries come from a sample that favours actives as a whole. Values without a mark were called inactive. Cut-off read from the data, not from the text of the source: active = activation above about 30% (passing the limit was not always enough); inconclusive = no clear call, values can overlap the other calls.

This assay is described as follows: activation of beta-catenin signaling reporter – cell-based, plate reader, single point, primary screen (AID 743398).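 Note: 0% = neutral control wells and 100% = positive control wells.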 The following applies: Wnt/beta-catenin reporter cell assay, activator, at 9.35 µM, hits give high values.
In the case of `Cc1ccc(NC(=O)Nc2ccccc2)c(Br)c1`, the activation was 50.8% (active). With `Cc1ccc2nc(CN(C)C(=O)[C@@H](Cc3ccccc3)NC(=O)[C@H]3O[C@@H](n4ccc(=O)[nH]c4=O)[C@H](O)[C@@H]3O)[nH]c2c1` the figure was -3.23%; with `Cc1ccc(C)c(CN2CCC(CNC(=O)C3CCCN(c4ncnc5c4nc4n5CCCCC4)C3)CC2)c1` (stereo unspecified), 2.22%. With `Brc1ccc2nc(N3CCCC3)sc2c1`, the activation was 43.7% (active). With `CCOC(=O)[C@H]1Nc2ccc(Cl)cc2[C@@H]2[C@H]1C1CC(c3ccccc31)N2C(=O)OCc1ccccc1` (stereo partly specified) the figure was -1.09%. Regarding `O=C(Oc1ccc(-c2nc(-c3ccccn3)no2)cc1)c1ccccc1`, the activation was 1.55%.

Turning to `CCOC(=O)c1cn[nH]c1NC(=S)Nc1ccccc1`, the activation was 48.2% (active). For `O=C(CSc1ccc([N+](=O)[O-])cn1)Nc1ccc(N2CCOCC2)c(Cl)c1` the value was -0.66%; for `Cc1cccc(-c2nc3ccc(C(=O)NCCN4CCN(C)CC4)cc3nc2-c2cccc(C)c2)c1`, 2.48%; for `CCOc1ccc2nc(N3CCCN(C(=O)Nc4ccccc4C)CC3)c(C#N)cc2c1`, -1.99%. Take `COC(=O)C(C(=O)OC)c1ccccc1NS(=O)(=O)c1cccc2ccccc12`: the activation is -4.59%.

For `O=c1oc2ccccc2c(=O)c2ccccc12`, the activation was -3.29%. For `Cc1c(NC(=O)Nc2ccccc2)cccc1[N+](=O)[O-]` the value was 1.75%; for `O=S(=O)([N-]c1nc2ccccc2nc1-[n+]1ccc(Cc2ccccc2)cc1)c1ccc(Br)s1`, 88.3% (active).

Turning to `COc1cc(/C=C2/C(=O)ON=C2C)ccc1OCc1cccc(F)c1`, the activation is 13.4%. Turning to `C[C@H](CO)N1C[C@H](C)[C@@H](CN(C)C(=O)Nc2ccccc2F)OCc2cn(nn2)CCCC1=O`, the activation was -2.87%. For the compound `O=[N+]([O-])c1ccc(CN2CC(N3CCC(c4ccccc4)CC3)CS2(=O)=O)cc1` (stereo unspecified), the activation was -1.72%. For `COc1cccc(NC(=O)Nc2ccc(F)cc2)c1` the value was 4.29%. Consider `Cc1cccc(Nc2nc(-c3ccccc3)cs2)n1`, for which the activation was 19.7%. On to `C[C@@H]1Cn2cnc(C(=O)Nc3ccc(CNC(=O)OC(C)(C)C)cc3)c2C(=O)N1`, for which the activation is -0.752%. With `CCOC(=O)CNC(=O)N(C)[C@H]1C[C@H]2c3[nH]c4c(-c5ccc6c(c5)OCO6)cccc4c3CCN2C(=O)[C@H]1[C@H](C)O` the figure was -4.82%.

In the case of `COc1ccc(C2Nc3ccccc3C(=O)N2c2ccc(Cl)cc2)cc1Cn1cc([N+](=O)[O-])cn1` (stereo unspecified), the activation was 63.8% (active). On to `COC(=O)[C@]12C[C@H](CC(=O)N3CCN(C(=O)C4CC4)CC3)C(=O)N(Cc3ccc4c(c3)OCO4)C1=C[C@H](C(C)(C)C)O[C@@H]2C`, for which the activation is -4.23%. `Cc1cc(=O)oc2c3c(cc(OCC(=O)NCC(O)c4ccccc4)c12)OC(C)(C)CC3` (stereo unspecified): the activation was -1.47%. With `O=C(NNc1ncnc2c1cnn2-c1ccccc1)c1ccco1` the figure was 0.184%; with `O=C(COc1ccc(/C=N/NC(=O)c2ccc(O)cc2)cc1)Nc1ccc([N+](=O)[O-])cc1`, 46.5% (active). In the case of `COc1ccc(C(=O)Nc2ccccc2C(=O)N/N=C/c2ccc(O)c(OC)c2)cc1`, the activation is -6.14%. For `O=C1Nc2ccccc2-n2nnnc2C1N1CCN(c2cccc(C(F)(F)F)n2)CC1` (stereo unspecified) the value was -4.31%; for `CCc1ccccc1NC(=O)CSc1nnc(-c2ccncc2)o1`, 0.131%; for `O=C(Nc1ccncc1)c1cc2ccccc2o1`, -4.19%. For `O=C(Nc1nnc(-c2ccccc2F)s1)c1ccccc1F` the value was 32.6% (active). With `Cc1ccc(Cc2nc(-c3cccc(C)c3)no2)cc1`, the activation is 16.6%.

Turning to `COc1ccc(N2c3ccccc3CN(Cc3ccccc3)[C@@H](C)[C@H]2Cc2ccc(-c3ccccc3)cc2)cc1`, the activation is -4.27%.

For `CCOC(=O)c1cccc(NC(=O)CCOc2ccccc2)c1`, the activation was -0.119%.

As to `Cc1sc2ncnc(N3CCC(C(=O)NNC(=O)c4ccc(F)cc4)CC3)c2c1C`, the activation was 3.2%. With `COc1ccc(CC(N)c2csc(NC(=O)Nc3ccc(C(C)C)cc3)n2)cc1` (stereo unspecified), the activation is 0.986%. For `COc1ccc(NC(=O)C2Cc3c(-c4cccc(NC(C)=O)c4)ccnc3O2)cc1OC` (stereo unspecified) the value was -0.676%. In the case of `Cc1cccc(C)c1NC(=O)CSc1ccc([N+](=O)[O-])cn1`, the activation is -1.27%. As to `CCOc1cccc(/C=C/c2ccc3ccccc3n2)c1OC(C)=O`, the activation is 7.85%. As for `CCN(CC)C(=O)c1sc2nc(-c3ccccc3)ccc2c1N`, the activation is 10.1%. For `COC(=O)c1ccc(CN2C(=O)[C@]3(OCCC=C[C@H]3C)c3c(Br)cccc32)cc1` the value was -10.3%. For `C=CCc1cccc2cc(C(=O)NC3CCCC3)c(=O)oc12`, the activation is -0.536%. On to `CCOC(=O)c1cc(-c2sc(NC(=O)c3ccccc3)nc2C)n(-c2ccc(Br)cc2)n1`, for which the activation was -1.56%.

`OCCC#Cc1ccc(N2C(c3ccsc3)=Cc3ccc(F)cc3C2c2c[nH]c3ccccc23)cc1` (stereo unspecified): the activation is -4.42%. With `Cn1c(S(=O)(=O)O)nc2ccccc21` the figure was -1.9%. For `O=C(O)CSCc1nc2ccccc2s1` the value was 39.2% (active). Consider `CCCc1nc2c3ccccc3ccn2c1Cc1ccccc1C(F)(F)F`, for which the activation was -0.94%. For `Cc1ccnc(NC(=O)CCNS(=O)(=O)c2ccc(C)c(C)c2)c1` the value was 35.8% (active); for `Nc1ncnc2c1ncn2[C@@H]1O[C@H](C(=O)N[C@@H](CCc2ccccc2)C(=O)N2CCCN(Cc3cccs3)CC2)[C@@H](O)[C@H]1O`, 2.88%; for `CCCN1C(=O)c2[nH]nc(-c3ccccc3)c2C1c1ccccc1` (stereo unspecified), 0.123%.

Turning to `O=C(O)CCCCc1nc2ccccc2s1`, the activation was -1.61%.

With `Cn1c(CNC(=O)c2ccccc2F)nnc1SCc1ccc(F)cc1`, the activation was -0.026%. For the compound `COc1cccc(OCC(=O)NCCS(=O)(=O)N2CCN(c3ccccc3)CC2)c1`, the activation is -0.863%.

With `Nc1ccc(N=Nc2ccccc2Cl)c(N)n1`, the activation is 37.3% (active).

Consider `CN(Cc1ccccc1)S(=O)(=O)c1nnc(NC(=O)c2ccccc2F)s1`, for which the activation is -0.354%.

For `COc1ccc(NC(=O)c2sc(=O)n(Cc3ccc(S(=O)(=O)N(C)C)cc3)c2C)cc1`, the activation is -1.18%. For `Cn1c(=O)c2cc(NC(=O)NCCc3cccs3)ccc2n1Cc1cccc(C(F)(F)F)c1` the value was -1.78%. For `CCC(c1nnnn1-c1ccc2c(c1)OCCO2)N1CCN(c2ccc(C(F)(F)F)cn2)CC1` (stereo unspecified), the activation was 0.0485%.

`CCCCOc1ccc(-c2nnc(-c3ccco3)o2)cc1`: the activation was 46.7% (active). As for `CC1(C(=O)Nc2cccnc2)Cc2c(-c3ccccc3)ccnc2O1` (stereo unspecified), the activation was -1.45%. With `Cc1ccc(CSc2nnc(-c3cnccn3)n2C)cc1` the figure was 2.04%. With `COC(=O)c1sccc1NN1C(=O)c2ccccc2C1=O` the figure was 40.2% (active); with `COC(=O)[C@]12CCCCC=C1N(Cc1ccc(Cl)cc1Cl)C(=O)[C@H](CC(=O)NCc1cccc3ccccc13)C2`, -3.47%; with `Cc1ccc(C(=O)CSc2ccccc2C(=O)O)cc1`, 31.9% (active). Regarding `O=C(Nc1ccc(Cl)cc1)C1Cc2c(-c3ccc4c(c3)OCO4)ccnc2O1` (stereo unspecified), the activation is -2.4%. With `CCOC(=O)N1CCC(Nc2c(NCCCN3CCN(CC)CC3)c(=O)c2=O)CC1` the figure was 1.91%; with `c1cc(-c2ccc3[nH]ccc3c2)n2ccnc2c1`, 3.12%; with `CN(C)c1ccnc2sc(C(=O)c3ccccc3)c(N)c12`, 79.3% (active).

Take `C=CCN1C(=O)C(Cc2cccc(Cl)c2)S/C1=N/N=C/c1ccco1` (stereo unspecified): the activation is -5.07%.

Regarding `O=C(Nc1ccc2ccccc2c1[N+](=O)[O-])c1ccccc1`, the activation was 55.8% (active). As to `O=C(NCCCn1ccnc1)c1ccccc1F`, the activation was -0.169%.

Regarding `O=C1c2ccccc2NC(c2ccccc2O)N1NS(=O)(=O)c1ccccc1` (stereo unspecified), the activation is -0.668%. With `COc1ccc(Cn2c(-c3ccc(Cl)cc3)c[n+]3ccccc23)cc1` the figure was 68.9% (active); with `O=C(c1cc(COc2ccc(F)cc2F)on1)N1CCOCC1`, 12.4%. For `COC(=O)c1ccc(-n2cnc3ccccc32)nc1` the value was 41.6% (active); for `O=C(NCCCNC(=O)c1ccccc1Cl)c1cnccn1`, -1.92%; for `CCCCNC(=O)C[C@@H]1C[C@@]2(C(=O)OCC)CCC=C2N(Cc2cccc3ccccc23)C1=O`, -1.83%. With `O=C(CNC(=O)c1ccccc1)Oc1ccc([N+](=O)[O-])cc1` the figure was -0.597%; with `CCOc1ccc2cc(C#N)c(SCC(=O)OC)nc2c1`, 86% (active). For the compound `COc1ccc(Sc2ccc(NC(=O)c3cccc(Cl)c3)cc2C#N)cc1`, the activation was -0.516%. With `CC(C)c1cccc(-c2csc(C(O)c3ccccc3)n2)c1` (stereo unspecified) the figure was 1.98%; with `OC(c1ccccc1)(c1ccccc1)C1CCN(CCCOc2ccccc2)CC1`, -5.07%. For `Cn1c(Cn2nnc3ccccc32)nnc1SCC(=O)c1ccccc1F` the value was 85.8% (active). Consider `COc1cccc(/C=C/c2ccc3ccccc3n2)c1OC(C)=O`, for which the activation is -2.71%.

In the case of `COc1ccc(C(=O)Nc2nc(-c3ccc(OC)cc3)c(-c3ccc([N+](=O)[O-])cc3)s2)cc1`, the activation was -2.22%. For `N#CCCN(C(=S)Nc1ccc(Cl)c(Cl)c1)C1CCCCC1` the value was -1.58%. Regarding `COCc1[nH]nc2c1C(c1ccccc1)N(c1ccccc1)C2=O` (stereo unspecified), the activation was -1.18%. As to `Cc1ccc2nc(-c3ccc(CN4CCC(n5cc(-c6ccccc6)[nH]c5=O)CC4)cc3)c(-c3ccccc3)nc2c1`, the activation was -0.633%.

As for `N/C(=N\OC(=O)Cc1ccc([N+](=O)[O-])cc1)c1ccccn1`, the activation is 1.55%. For `CC(=O)c1ccc2c(c1)OCCOCCOc1ccc(C(C)=O)cc1OCCOCCO2` the value was 1.05%; for `O=C(/C=C/c1ccc(N2CCOCC2)cc1)c1ccccc1`, 38.7% (active).
